The whole screen tested about 53,000 compounds, of which about 900 (1.7%) showed an effect of 50% or more. The entries come from a sample that favours strong results as a whole.
What follows are compounds tested on Mycobacterium tuberculosis (assay: Cornell - Phenotypic assay to identify agents that inhibit growth of Mycobacterium tuberculosis). Conditions: 10 mM as filed; unlikely as a test dose.
Type: functional
Design: scale not given: direction of the effect not stated beside the values

SMILES	Percent Effect
CC(C)Nc1ncnc2c1CCN(C(=O)c1ccncc1F)CC2.O=C(O)C(F)(F)F	-9.598%
COC(=O)C(NC(=O)c1ccc(NC2CC2)nc1)c1ccccc1 (configuration not stated)	107%
Fc1cnc(N2CCC3(CC2)CC(OCc2cccnc2)CO3)nc1.O=C(O)C(F)(F)F.O=C(O)C(F)(F)F (configuration not stated)	8.704%
Cc1cccc(NC(=O)c2csc(NCC(C)C)n2)n1	22.32%
CCOC(=O)C(C)NC(=O)CCc1ccc(F)cc1 (configuration not stated)	12.11%
CN(C)CC1(O)CCN(C(=O)Cc2ccc(Cl)c(Cl)c2)C1 (configuration not stated)	-11.99%
NC(=O)CSCC(=O)NCC1CCCC1	-10.13%
Cn1cc(C(=O)N2CCO[C@@H]3CN(C4CCC4)C[C@@H]3C2)cn1	3.925%
COCCN(Cc1ccco1)Cc1nc(-c2ccccc2)no1	-9.832%
CCN1CCN(c2ccc(NC(=O)CC(C)C)c(C)c2)CC1	-22.64%
CO[C@@H]1CCN(C(=O)c2cc(C)on2)C[C@@H]1Cc1ccccc1	-19.48%
CCn1cc(S(=O)(=O)NC(CO)Cc2c[nH]c3ccccc23)cn1 (configuration not stated)	-1.971%
Cc1c(C(=O)N2CCC(C(=O)c3nc4ccccc4s3)CC2)cnn1C	60.09%
CC(C)c1ncc2c(n1)CN(Cc1nc(-c3cccs3)no1)CC2	53.42%
CC(C)CC(=O)N1Cc2ccccc2CC1C(=O)Nc1nncs1 (configuration not stated)	29.19%
O=C(c1ccc(S(=O)(=O)N2CCSCC2)cc1)N1CCC(O)C1 (configuration not stated)	10.6%
COCCn1ccc2c(C(=O)NC(C)C)cccc21	10.53%
CCn1c(N)nc2cc(C(=O)N(C)Cc3cc(C(C)(C)C)n[nH]3)cnc21	12.68%
COc1ccc(OC)c(C2CC(=O)Nc3nc(N4CCOCC4)sc32)c1 (configuration not stated)	77.37%
COCCO[C@@H]1CCN(C(=O)c2ccnnc2)[C@H]1Cc1cnn(C)c1	2.018%
CC(C)C[C@@H]1N[C@H](C(=O)NC(C)C)Cc2c[nH]c3cccc1c23	22.96%
CSc1cccc(CN(C)C(=O)c2cccc(C3CCCNC3)c2)c1 (configuration not stated)	36.25%

SMILES	Percent Effect
COc1ccc(-n2cc(CNC(=O)c3ccc[nH]3)nn2)cc1	1.2%
CC(OCC1CC1)C(=O)N1CCCN(Cc2nccn2C(C)C)CC1 (configuration not stated)	14.16%
CCc1cnc(N2CC[C@H]3[C@@H]2CCC(=O)N3c2cccnc2)nc1.O=C(O)C(F)(F)F.O=C(O)C(F)(F)F	5.714%
Cc1nc(NCc2cccc(F)c2)cc(C2CCNCC2)n1.Cl	-9.727%
COCCNC(=O)c1ccc2ccc(N3CCN(CC4CC4)CC3)n2c1	-16.88%
CC(C)c1cc(C(=O)NCC2CCCN(c3ncccn3)C2)n(C)n1 (configuration not stated)	10.83%
CCNC(=O)N1CCC(=Cc2ccccc2)CC1	31.8%
O=C(Nc1ccnc(OC2CCOC2)c1)c1ccccc1Cl (configuration not stated)	61.48%
CC(=O)N1CCC(c2nccnc2CNC(=O)c2cc[nH]n2)CC1	-11.98%
CCn1nc(C)c(CNC(=O)c2cn(CC3CCCO3)nn2)c1C (configuration not stated)	-30.41%
O=C(CC1CCN(c2cccnn2)CC1)NCCO	12.72%
CN(C)[C@@H]1CN(Cc2ccccc2O)C[C@H]1c1cn(C)c2ccccc12.Cl	107.3%
COc1cncc(-n2nc(C)c(CC(C)=O)c2C)c1	14.09%
CN(CCc1nccs1)C(=O)CC1(O)CCCCC1	19.59%
Cc1nn(C)cc1-c1cc(C(=O)NCC(C)(C)c2cccc(F)c2)n[nH]1	26.97%
CNC(=O)[C@@H]1CN(Cc2ccccc2)C[C@H]1C(=O)c1ccc(F)cc1	28.54%
CCN(Cc1ncc(C(C)(C)C)o1)Cc1ccccc1C	-5.269%
CCc1cc(=O)n(CC(=O)N2CCCC2)c(-c2ccc(F)cc2)n1	28.21%
CC(=O)N1CCN(Cc2ccc(OCc3nccn3C)cc2)CC1	-16.77%
CCc1ccc(S(=O)(=O)Nc2ccn(CC(=O)OC)n2)cc1	68.94%
O=C(NCCn1cnnc1C1CC1)c1c(O)cc(F)cc1F	-13.58%
CN1CCOC(CNCc2cnc(C(C)(C)C)s2)C1 (configuration not stated)	18.35%

SMILES	Percent Effect
CCC(=O)N1CCCC(c2nc(N(C)C)ncc2-c2ccc(F)cc2)C1 (configuration not stated)	78.09%
CC(=O)NCCCC(=O)N1CCC(Sc2cccc(C)c2)CC1	15.76%
Cc1cc(NCc2ccccc2)nc2[nH]nc(N)c12	99.95%
CNc1ccc(C2CN(c3nc(C)cc(C)n3)CCO2)nc1 (configuration not stated)	51.49%
O=C1CC(c2ccccc2)c2c(c(C(=O)O)cn2-c2ccccc2)N1 (configuration not stated)	15.99%
COc1ccc2[nH]cc(-c3ccnc(N4CCC(C)CC4)n3)c2c1	24.84%
N#Cc1nc(COc2ccc3c(c2)OCO3)oc1N1CCCC1	60.43%
O=C(CNc1cc(-n2cnnn2)ccc1F)NCc1ccccc1	76.98%
CN(Cc1nnc(-c2cccs2)o1)C(C(N)=O)c1cccc(F)c1 (configuration not stated)	15.31%
Cc1nc(CN2CCc3nc(N4CCCC4)nc(NC(C)C)c3C2)cs1	75.47%
CC(c1nc(C(C)(C)C)no1)N1CCN(CC(=O)N2CCOCC2)CC1 (configuration not stated)	7.513%
O=C(N1CCCC1)N1C[C@@H](OCc2cccnc2)[C@H]2OCCC[C@H]21.O=C(O)C(F)(F)F	12.95%
O=C(Cc1ccn[nH]1)Nc1cncc(Br)c1O	104.6%
CC(C)(C)CNC(=O)c1ccc(C(=O)O)nc1	11.56%
CC(=O)Nc1cc(-c2cccc(F)c2F)n[nH]1	22.81%
Cc1nn(C)cc1CN1CCc2nc3sccc3c(=O)n2CC1	50.52%
O=C(O)C(F)(F)F.O=C1[C@H]2CN(c3ncccn3)C[C@H]2CN1CCN1CCCC1	1.191%
CCc1cc(N(C)CCC(O)c2ccccc2)n2nccc2n1 (configuration not stated)	-53.72%
O=C(NCc1ccccc1CN1CCOCC1)c1ccc(Br)cc1F	8.243%
CCCNC(=O)Cn1c(-n2nc(C)cc2C)nc(CCC)cc1=O	16.57%
N#Cc1c(Cl)nsc1NCc1ccc(N2CCC(CO)CC2)cc1	51.2%
CC(=O)N1CCCC(c2nccnc2Nc2nc(C)cc(C)n2)C1 (configuration not stated)	-9.848%

SMILES	Percent Effect
Cc1ccc(CN2Cc3c(C(=O)N4CCN(C)CC4)nn(C)c3C2)s1.O=C(O)C(F)(F)F.O=C(O)C(F)(F)F.O=C(O)C(F)(F)F	-2.835%
CCN(C(=O)c1cc(C)oc1C)C1CC1	4.626%
O=C(O)C(F)(F)F.c1ccc(CN2CCc3ncnc(-c4ccsc4)c3CC2)nc1	15.9%
CNc1cc(CCNS(=O)(=O)c2ccccc2)nc(-c2ccccn2)n1	45.23%
COc1cccc(N2CCC(N3C[C@@H](NC(C)=O)[C@H](C(C)C)C3)CC2)c1	34.03%
Cc1c(CN2CCC(C(=O)O)(n3cccn3)CC2)oc2ccccc12	-1.551%
Cc1occc1C(=O)N1CCCC(C2=Nc3ccccc3S(=O)(=O)N2)C1 (configuration not stated)	60.62%
Cc1nn(CC(C)C)c(N(C)C)c1CNCc1cccnc1N(C)C	34.46%
COc1ccc(OC)c(CN(Cc2ccco2)Cc2[nH]cnc2C)c1.O=C(O)CC(O)(CC(=O)O)C(=O)O	50.25%
NC(=O)c1cn2cc(-c3ccccc3Cl)n(CC3CC3)c(=O)c2n1	14.04%
O=C(NCC1CC1)C1CCC2(CCN(C(=O)c3ccoc3)CC2)O1 (configuration not stated)	-8.481%
Cc1cnn(CC2CCCN2CC(=O)Nc2cc(C(C)(C)C)no2)c1 (configuration not stated)	16.98%
CCCc1nc(N2CCN(CC)CC2)c2c(n1)c(C)nn2CC	19.74%
Cc1n[nH]/c(=N\C(=O)c2c3c(nc4onc(C)c24)CCC3)s1	20.11%
O=C(c1cccc(-n2cnnc2)c1)N1C[C@@H](O)[C@H](N2CCOCC2)C1	40.33%
CNC(=O)NC(=O)CN(C)C(c1cccnc1)c1ccc(F)cc1F (configuration not stated)	14.91%
CC(C)c1cc(=O)[nH]c(C(C)(C)N)n1.Cl	8.844%
Cc1nn(C)c(N(C)C)c1CNCc1ccnn1C	46.97%
CC(=O)N1CCC2(CCN(Cc3ccc(Cl)c(C(F)(F)F)c3)CC2)C1	43.5%
O=C(Nc1ccnn1Cc1ccc(Cl)cc1)C1CCS(=O)(=O)C1 (configuration not stated)	-30.31%
Cc1nc(C)c(C(=O)N2CCc3nnc(C4CCCCN4C)n3CC2)o1 (configuration not stated)	19.3%
O=C(NCC1CCOC1)c1csc(-c2ccc(F)cc2)n1 (configuration not stated)	-10.74%

SMILES	Percent Effect
O=C(O)C(F)(F)F.O=C(O)C(F)(F)F.c1cc(CN2C[C@@H]3OCCN(CC4CC4)[C@@H]3C2)n[nH]1	4.885%
CN1CCN(c2cc(N3CCCC3CO)ncn2)Cc2ccccc21 (configuration not stated)	-16.34%
COc1ccc(CN(C)CC(=O)Nc2ccc3[nH]c(=O)[nH]c3c2)cc1F	-12.93%
COC(=O)[C@H](CCSC)NC(=O)Cn1ccc2c(Cl)cccc21	106.6%
Cc1nnsc1C(=O)NCCNS(=O)(=O)c1cccs1	-32.34%
O=C(NCCNc1cc(-n2cccc2)ncn1)c1cccs1	57.48%
COc1ccc(C)cc1CN1CCC(c2cc3ncccc3cn2)CC1.Cl	102.1%
Cc1nc(N)sc1C(=O)N1Cc2ccccc2OC2(CCOCC2)C1	-56.78%
CCOc1ccc(Cl)cc1C1CCCN1.Cl (configuration not stated)	-3.998%
Cc1cc(N2CCC(Cc3ccccc3)CC2)ncn1	22.55%
CC(NCCn1c(=O)oc2ccccc21)c1ccccn1 (configuration not stated)	11.05%
c1ccc(CCN2CC(n3cccn3)C2)nc1	-9.048%
O=C(c1cnccn1)N1CC(S(=O)(=O)c2ccc(Cl)cc2)C1	17.17%
Cc1nccn1C1CCCN(C(=O)c2ccc3c(c2)nc(C)n3C)C1 (configuration not stated)	-4.275%
O=C(Cc1noc2ccccc12)N1CCCC1c1noc(C2CC2)n1 (configuration not stated)	0.3643%
CO[C@H]1CCN(Cc2nccs2)C[C@@H]1Cc1ccccc1	32.3%
O=C(c1n[nH]c2ccccc12)N1CCCC1c1noc(C2CC2)n1 (configuration not stated)	50.46%
COc1cc(C(=O)N2CC(Oc3ccccc3Cl)C2)ccn1	25.67%
CCN1CCN(Cc2c(C3CCCC3)[nH]c3ncccc23)CC1	74.68%

Source: ChEMBL document CHEMBL3988442, “University of Dundee, Small-Polar-MMV Screening Library” (2021)
